# ± gives the standard deviation of the averaged measurements. The full data set covers some 5,400 targets. This sample favours those with the largest changes.
# Biological target: T1, UniProt O00255|O00255-2|O00255-3
# T1 sequence (whole entry): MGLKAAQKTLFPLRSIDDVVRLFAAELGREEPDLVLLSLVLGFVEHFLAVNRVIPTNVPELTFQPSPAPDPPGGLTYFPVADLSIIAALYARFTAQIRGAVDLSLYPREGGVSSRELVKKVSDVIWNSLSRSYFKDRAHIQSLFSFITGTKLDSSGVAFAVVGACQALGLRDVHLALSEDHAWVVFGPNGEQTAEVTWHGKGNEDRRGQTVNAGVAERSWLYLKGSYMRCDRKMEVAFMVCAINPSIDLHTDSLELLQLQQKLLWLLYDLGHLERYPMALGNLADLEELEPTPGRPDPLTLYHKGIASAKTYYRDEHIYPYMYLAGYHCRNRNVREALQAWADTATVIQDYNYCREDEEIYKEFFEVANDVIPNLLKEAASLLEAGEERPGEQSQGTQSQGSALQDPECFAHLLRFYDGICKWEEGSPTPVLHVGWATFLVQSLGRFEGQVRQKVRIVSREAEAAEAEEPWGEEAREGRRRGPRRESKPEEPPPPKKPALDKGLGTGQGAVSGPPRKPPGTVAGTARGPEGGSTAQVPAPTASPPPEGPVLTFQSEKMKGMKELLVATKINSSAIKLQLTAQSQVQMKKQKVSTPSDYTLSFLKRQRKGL
# Assay: NP40-soluble protein abundance relative to vehicle (solubility fold change) (ratio); higher = more soluble protein in presence of GTP
# Procedure: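 Solubility proteome profiling in Jurkat crude lysate. Lysate was treated with Mg-GTP (0.1-10 mM) for 10 min at room temperature and 3 min at 37 °C, then solubilised with 0.8% NP40 and benzonase, followed by ultracentrifugation. Proteins were quantified by TMT10 LC-MS/MS; the value is the NP40-soluble abundance relative to the NP40-processed vehicle, from 3 independent experiments.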
smiles,measurement,setting,value
Nc1nc2c(ncn2[C@@H]2O[C@H](COP(=O)(O)OP(=O)(O)OP(=O)(O)O)[C@@H](O)[C@H]2O)c(=O)[nH]1 [guanosine triphosphate],NP40-soluble protein abundance,concentration: 0.1mM,1.05 ± 0.044
same,NP40-soluble protein abundance,concentration: 0.5mM,1.04 ± 0.043
same,NP40-soluble protein abundance,concentration: 1mM,1.04 ± 0.065
same,NP40-soluble protein abundance,concentration: 2mM,1.07 ± 0.023
same,NP40-soluble protein abundance,concentration: 4mM,1.16 ± 0.069
same,NP40-soluble protein abundance,concentration: 6mM,1.14 ± 0.025
same,NP40-soluble protein abundance,concentration: 8mM,1.2 ± 0.016
same,NP40-soluble protein abundance,concentration: 10mM,1.21 ± 0.023

# Reference: the supplement of paper PMC6411743
